High-throughput results deposited in PubChem by National Center for Advancing Translational Sciences (NCATS).
GLA spleen mod = inhibits or activates alpha-galactosidase in human spleen homogenate; P06280; human spleen homogenate, 4MU-alpha-Gal fluorescence, 40 min; Potency, µM (highest dose often 80 µM), for the others: at the highest dose activity change, negative = inhibition, actives largely listed as inhibitors; 240,000 compounds, 0.008% hits;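 further: potency means the concentration at half of the fitted maximal effect; 0% = enzyme with vehicle and -100% = no enzyme basal signal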
Target sequence (P06280 32-429 limits assumed): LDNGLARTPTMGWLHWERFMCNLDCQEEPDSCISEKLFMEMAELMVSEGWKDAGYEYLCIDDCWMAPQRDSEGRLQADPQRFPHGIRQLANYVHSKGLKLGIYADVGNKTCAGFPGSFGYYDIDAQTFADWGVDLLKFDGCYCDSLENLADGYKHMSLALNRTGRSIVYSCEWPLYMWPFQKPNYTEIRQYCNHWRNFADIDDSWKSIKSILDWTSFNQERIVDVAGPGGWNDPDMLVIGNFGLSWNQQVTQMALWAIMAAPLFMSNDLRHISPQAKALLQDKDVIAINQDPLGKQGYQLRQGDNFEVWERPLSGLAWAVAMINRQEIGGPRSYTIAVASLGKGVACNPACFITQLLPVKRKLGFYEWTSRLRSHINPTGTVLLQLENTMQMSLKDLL
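Fluorogenic readout (Ex 365/Em 440 nm) of 4-methylumbelliferone released from 1 mM 4-MU-alpha-galactoside by spleen homogenate, 40 min at 37C, pH 5.0. Data normalized to no-enzyme and enzyme controls; Hill-equation AC50 from compound titrations.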
aGlu spleen mod = inhibitors or activators of human alpha-glucosidase in spleen homogenate; human spleen homogenate, 4-MU-alpha-glucoside fluorescence; Potency, µM (highest dose often 79.9 µM), inactives show top-dose activity change, negative = inhibition, usual class: inhibitors; 240,000 compounds, 0.006% hits; AID 2112;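 further: potency means the concentration at half of the fitted maximal effect; 0% = enzyme with vehicle and -100% = no enzyme basal signal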
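AC50 values come from Hill-equation fits of concentration-response data, normalized to no-enzyme and full-activity controls. Enzyme source: 1 ug human spleen homogenate; 1 mM fluorogenic 4-MU glucoside, pH 5.0 citrate buffer, 37 C, 40 min.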
GAA inhib = blocks human lysosomal alpha-glucosidase; P10253; 200,000 compounds, 0.005% hits; Potency, µM (titrated, usually from 76.9 µM), for the others: top-dose activity change, negative = inhibition, hits mostly inhibitors; purified human GAA, 4-MU-alpha-glucoside fluorescence;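 further: potency means the concentration at half of the fitted maximal effect; plate controls were uninhibited enzyme wells for no effect and no-enzyme background for full effect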
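Fluorescence at Ex 365/Em 440 nm from 4-methylumbelliferone reported enzyme activity after 20 min at room temperature. Reactions used 4 nM enzyme and 400 uM substrate at pH 5.0; curves fitted with the Hill equation.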
GAA glycogen mod = alters human alpha-glucosidase cleavage of glycogen; AID 2100; P10253; recombinant GAA, glycogen substrate, Amplex Red glucose oxidase fluorescence; 300,000 compounds, 0.38% hits; Potency, µM (doses to about 76.4 µM), inactives show at the top dose activity change, negative = inhibition, usual class: inhibitors;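 further: potency means the concentration at half of the fitted maximal effect; 0% = full enzyme reaction and -100% = no-enzyme basal signal; the screen sought inhibitors and activators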
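qHTS, 1536-well; enzyme 4 nM final; cpd up to 77 uM; substrate bovine liver glycogen 30 ug; 50 mM citrate/phosphate pH 5.0, 0.01% Tween-20; 37 C, 40 min; Amplex Red detection 45 min RT; Hill fit → AC50.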
N370S GC = inhibitors or activators of N370S glucocerebrosidase for Gaucher disease; N370S GC spleen homogenate, 4MU-glucoside fluorescence; Potency, µM (top dose mostly 59.4 µM), without a hit: at the top dose activity change, negative = inhibition, actives largely listed as inhibitors; 330,000 compounds, 0.092% hits; AID 2101;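 further: potency means the concentration at half of the fitted maximal effect; 0% = full enzyme activity and -100% = no enzyme basal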
GLA inh pH 4.5 = inhibitors of human alpha-galactosidase A at pH 4.5; P06280; purified enzyme, 4-MU-alpha-Gal fluorescence, pH 4.5; activity change, negative = inhibition, % at 105 µM; 230,000 tested, under 10 active;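 further: 0% = full activity with enzyme and -100% = basal without enzyme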
* hit, by the source's call; ? = inconclusive; . = no result shown; [ ] = remark or other dose. Shown are actives, neighbours in structure and some others; about 0.43% of the full set was active somewhere. The call rests on the fitted dose curve; in most records, active means well fitted curve in the direction sought with a large enough effect; inconclusive means small, poorly fitted or top-dose-only effect, or another doubt; inactive means no such curve, though single readings can be large; an effect the other way counts as inactive or inconclusive.

SMILES	GLA spleen mod	aGlu spleen mod	GAA inhib	GAA glycogen mod	N370S GC	GLA inh pH 4.5
Cc1ccc(-n2c(CNc3cccc(Cl)c3)n[nH]c2=S)cc1	-2%	-2%	-3%	28µM*	2%	10
C=CC1=C2C=C(C3CC3)N(CCCOC(C)C)C=C2C(=O)C(C)(OC(=O)c2ccco2)C1=O (stereo unspecified)	0%[17.5 µM]	-2%[17.4 µM]	.	.	9%[12.8 µM]	3
C[C@@H]1CC2C3CCC4=CC(=O)C=CC4(C)[C@@]3(F)[C@@H](O)CC2(C)[C@@]1(O)C(=O)CO (stereo partly specified)	1%	-6%	.	.	-1%	-15
NCC(=O)N[C@@H](CCCN=C(N)N)C(=O)NCC(=O)N[C@@H](CC(=O)O)C(=O)N[C@@H](CO)C(=O)O	-1%	-2%	.	.	-2%	.
Cc1c(NC(C)c2cc(Cl)ccc2O)c(=O)n(-c2ccccc2)n1C (stereo unspecified)	7%	1%	-7%	11µM*	0%[12.8 µM]	1
OCC1OC([S-])[C@H](O)C(O)C1O.[Au+] (stereo partly specified)	12%	-4%	.	.	20%	16
O=C1C2=CC[C@@H]3C(=O)N(c4ccc(F)cc4F)C(=O)[C@H]3[C@H]2[C@H](O)[C@H]2O[C@H]12	-9%[17.5 µM]	0%[17.4 µM]	.	.	8%[12.8 µM]	.
C=CC1=C2C=C(C3CC3)N(CCCCO)C=C2C(=O)C(C)(OC(=O)c2ccco2)C1=O (stereo unspecified)	6%[17.5 µM]	6%[17.4 µM]	.	.	6%[12.8 µM]	3
O=C(c1ccc(Nc2nccc(-c3cc4ccccc4s3)n2)cc1)N1CCC(N2CCCC2)CC1	-8%	-23%	.	.	-16%	.
C=CCc1ccc(O)c(-c2ccc(O)c(CC=C)c2)c1	-20%	-11%	.	35µM*	-10%	-3
Cc1cc(C)c2c(-n3cccc3)c(C(=O)NNS(=O)(=O)c3ccc(Cl)cc3)sc2n1	7%	-5%	-16%	20µM*	26%	4
CC1C(=O)NN=C1C(=O)N/N=C\c1ccc(O)cc1O (stereo unspecified)	-6%	-8%	0%	-2%	-16%	-4
CCOc1ccc(Nc2nc(Cc3nnc(SCC(=O)O)o3)cs2)cc1	-1%	-4%	8%	14µM*	-11%	-13
C[C@@H]1C(=O)O[C@H]2[C@H](O)[C@@]34[C@H]5CC(C(C)(C)C)[C@]36[C@H](OC(=O)[C@H]6O)O[C@]4(C(=O)O5)[C@@]12O (stereo partly specified)	-8%	-6%	.	.	?	.
O=c1[nH][nH]c(C(F)(F)F)c1C=Nc1ccccc1	-11%	-4%	2%	4%	5%	5
COc1ccc(Nc2c(-c3ccc(C)o3)nc3cc(C)ccn23)cc1	.	.	.	5.6µM*	.	.
CCCc1cc2c(=O)c(-c3cscn3)c(C(=O)OCC)oc2cc1O	11%	6%	2%	-15%	-15%	2
COc1cc(O)ccc1-c1nc2cc(C)ccn2c1Nc1ccccc1C	.	.	.	13µM*	.	.
COCCn1c(NC(=S)NC(=O)C2CC2)cc(=O)[nH]c1=O	4%	7%	6%	31µM*	-2%	10
CC(=O)/C=C(\C)Nc1ccccc1O	-3%	-12%	.	25µM*	-21%	-1
Cc1ccccc1C(=O)NNc1ccc(-c2csnn2)cc1	1%	6%	-2%	16µM*	-26%	-2
CCN1CCN(C(=S)c2ccc(-c3ccccc3)cc2)CC1	2%	7%	1%	-14%	11µM*	-7
CC(=O)N1CCN(c2ccc(NCc3ccc(C)s3)cc2)CC1	-3%	-7%	-2%[15.4 µM]	16µM*	-12%	2
C[C@@H]1O[C@@H](Oc2c(-c3cc(O)c(O)c(O)c3)oc3cc(O)cc(O)c3c2=O)[C@H](O)[C@H](O)[C@H]1O	22%	-2%	-3%[15.4 µM]	3.2µM*	-6%	-9
CC1(C)CC(=O)C2=C(C1)N=C1c3ccccc3C(=O)C1C2c1ccc(Cl)cc1 (stereo unspecified)	3%	-4%	1%	-5%	14µM*	-18
SMILES	GLA spleen mod	aGlu spleen mod	GAA inhib	GAA glycogen mod	N370S GC	GLA inh pH 4.5
O=C(NCc1ccccc1)C(c1ccncc1)N(C(=O)c1ccccn1)c1ccccc1 (stereo unspecified)	.	.	.	11µM*	-6%	.
O=c1cc(-c2ccccc2)oc2cc(O)c(O)c(O)c12	11%	9%	.	.	?	-14
NNC(=O)c1nn(-c2ccc(Cl)cc2)cc1O	-4%	-6%	9%	28µM*	-22%	6
COc1cc(OC)c(C2Nc3cccc4cccc(c34)N2)c(OC)c1	.	.	.	?	-8%	.
CCC1(c2ccc(O)cc2)NC(=O)NC1=O (stereo unspecified)	6%	4%	.	.	-2%	.
CC(C)(C)c1cc(C(=S)N2CCN(CCO)CC2)cc(C(C)(C)C)c1O	-13%	-15%	-2%	-2%	18µM*	-8
Cc1ccccc1CN1C(=O)/C(=C\c2ccc(C(=O)NCCN3CCOCC3)cc2)Sc2ccccc21	.	.	.	0%[76.3 µM]	?	.
CCCc1cc(=O)[nH]c(Nc2ccc(O)cc2C)n1	.	.	.	10µM*	.	.
CC[C@H](C)[C@H](NC(=O)CNC(=O)[C@@H](NC(=O)[C@@H](NC(=O)[C@H](Cc1ccc(O)cc1)NC(=O)[C@H](CC(C)C)NC(=O)[C@H](C)NC(=O)[C@H](CCC(N)=O)NC(=O)CNC(=O)[C@@H]1CCCN1C(=O)CNC(=O)[C@H](Cc1ccccc1)NC(=O)[C@H](Cc1cnc[nH]1)NC(=O)[C@@H](NC(=O)CNC(=O)[C@H](CCCNC(=N)N)NC(=O)[C@H](CCCNC(=N)N)NC(=O)[C@@H](NC(=O)[C@H](CC(N)=O)NC(=O)[C@@H](N)CS)[C@@H](C)O)[C@@H](C)CC)[C@@H](C)O)[C@@H](C)O)C(=O)O	-16%	-4%	.	.	-9%	.
O=C(Nc1c(-c2ccccc2)nc2ccc(Cl)cn12)c1cccs1	2%	-4%	-5%	5%	-4%	4
CC(C)(C)C(=O)OCCNc1nc(-c2ccccc2)nc2ccccc12	-9%	3%	-11%	-1%	0.89µM*	-4
CCc1ccc(CNc2ccc(N3CCN(C(C)=O)CC3)cc2)cc1	1%	0%	-1%	?	-14%	1
COC(=O)c1ccc(NC(=S)Nc2ccc(O)cc2)cc1	3%	7%	4%	7.9µM*	-16%	-8
Cc1ccc2c(c1)c1c(n2CC(O)CNC(CO)(CO)CO)CCCC1 (stereo unspecified)	-5%	-1%	-7%	25%	11µM*	-9
Cc1ccc(Nc2nc3c([nH]2)c(=O)n(C)c(=O)n3C)cc1	13%	-19%	8%	20µM*	9%	-5
CC(=O)Nc1ccc(N2CCN(C(=O)c3cccs3)CC2)cc1	12%	5%	-1%	4%	4%	-1
FC(F)(F)c1ccccc1-c1nc(NCc2cccs2)c2ccccc2n1	6%	10%	.	.	-28%	.
CC(C)NC(=S)N/N=C/c1c[nH]c2ccccc12	6%	7%	-1%	-3%	26%	-13
COCCNc1c(-c2ccc(OC)cc2)nc2ccc(Cl)cn12	4%	8%	7%	5µM*	-24%	9
